Screens: PubChem, National Center for Advancing Translational Sciences (NCATS)
Pf growth 48h: Primary qHTS for delayed death inhibitors of the malarial parasite plastid, 48 hour incubation; 310,000 tested, 5.9% active; Potency, µM (top dose mostly 28.7 µM), without a hit: at the highest dose activity change, negative = inhibition, actives largely listed as inhibitors; P. falciparum luciferase growth in erythrocytes, 48 h; further: potency means the concentration at half of the fitted maximal effect; on the % scale 0 is the no-effect control and ±100 the full control effect
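Growth was read as firefly luciferase luminescence after a 48 h, 37 C, 5% CO2 exposure of compounds to reporter-bearing P. falciparum cultures (0.1% parasitemia, 2% hematocrit final) in Albumax-supplemented RPMI 1640.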
CHX counter: Cycloheximide Counterscreen for Small Molecule Inhibitors of Shiga Toxin; 300,000 tested, 12% active; cell reporter, cycloheximide protein synthesis inhibition counterscreen; max response, %; in the data active means max response mostly above about 13%, no sharp cut-off; inactive means mostly below about 14%; further: read at 38.3 µM for the half of the compounds with a filed dose; 0% is about no effect
Shiga inhibitor: A qHTS for Small Molecule Inhibitors of Shiga Toxin | Vero cells, Shiga toxin protein synthesis inhibition reporter | 290,000 tested, 9.2% active | inhibition, % at 38.7 µM | AID 2315, 2010; in the data active means inhibition mostly above about 28%, no sharp cut-off; inactive means mostly below about 43%; further: 0% is about no effect
AMA1-RON2 inh: qHTS for Inhibitors of AMA1-RON; Towards Development of Antimalarial Drug Lead: Primary Screen | AlphaScreen AMA1-biotinylated RON2 peptide binding | Plasmodium falciparum AMA1 (3D7) - RON2 peptide interaction | 360,000 tested, 0.2% active | Potency, µM (top dose mostly 58.2 µM), without a hit: at the top dose activity change, negative = inhibition, usual class: inhibitors;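 further: potency means the concentration at half of the fitted maximal effect; 0% = vehicle wells and -100% = peptide control; nearly all actives have a fitted effect of over 45% in size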
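AMA1 (3D7) with his tag at 25 nM final met compounds first, then biotinylated RON2 peptide at 25 nM; detection used donor plus acceptor beads, 10 µg/mL apiece, read by AlphaScreen after 30 min at room temperature.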
Pf growth 96h: Primary qHTS for delayed death inhibitors of the malarial parasite plastid, 96 hour incubation. P. falciparum luciferase reporter growth, 96 h. 320,000 tested, 6.9% active. Potency, µM (titrated, usually from 28.7 µM), inactives show top-dose activity change, negative = inhibition, usual class: inhibitors; further: potency means the concentration at half of the fitted maximal effect; on the % scale 0 is the no-effect control and ±100 the full control effect
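Plates of compound plus infected erythrocytes (2% hematocrit, 0.05% parasitemia final) incubate 96 hours, 37 C, 5% CO2. Detection reagent added; reduced luminescence from the parasites' luciferase reporter flags inhibition.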
HCV inhibitor: qHTS Assay for Inhibitors of Hepatitis C Virus (HCV); Huh7.5.1 HCVcc-Cre infection, luciferase reporter, 44 h; Potency, µM (titrated, usually from 41.8 µM), without a hit: at the top dose activity change, negative = inhibition, actives largely listed as inhibitors; 340,000 tested, 3.4% active; AID 651820, 2012; further: potency means the concentration at half of the fitted maximal effect; on the % scale 0 is the no-effect control and ±100 the full control effect
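Seed cells (1,000/well) for 4 h; treat with compound and infect with HCVcc-Cre, moi about 0.5. Incubate 44 h, then detect luciferase activity.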
The depositor's hits bear a star; ? = inconclusive; . = no result given; [ ] = dose if it differs, or a comment. Hits are enriched below; roughly 21% of the tested compounds scored in any of these assays. Unless noted, the call rests on the fitted dose curve; in most records, active means well fitted curve in the direction sought with a large enough effect; inconclusive means small, poorly fitted or top-dose-only effect, or another doubt; inactive means no such curve, though single readings can be large; an effect the other way counts as inactive or inconclusive.

SMILES | Pf growth 48h | CHX counter | Shiga inhibitor | AMA1-RON2 inh | Pf growth 96h | HCV inhibitor
Cc1cc2c(cc1C)C(c1ccsc1)CC(=O)N2 (centres undefined) | 95% | 1 | -9 | 9% | 4.7µM* | 22%
N/C(=N\OC(=O)CC1CCCCC1)c1ccc(Br)cc1 | 26% | 12 | 22 | 23% | ? | 40%
Cc1ccc(F)c(S(=O)(=O)NC(=O)C2(C)CCN2C(=O)Cc2cccs2)c1 (centres undefined) | . | . | . | 4% | . | .
COC(=O)c1ccccc1NCC(=O)c1ccc(OC)cc1 | -10% | 12 | 34 | -13% | ? | 2%
Cc1cc(-c2nnc3n2N=C(c2ccccc2)CS3)n[nH]1 | -3% | 2 | -2 | -12% | ? | ?
CC(=O)c1ccc(OCc2cc(C(=O)NCCc3ccc(Cl)cc3)no2)cc1 | 6% | 19* | 48* | 0% | -20% | -7%
Cc1ccc(-n2c(C)cc(/C=C3\SC(=O)NC3=O)c2C)cc1 | 107% | 32* | 83* | 0% | 32% | 11%
CCC(c1nnnn1-c1ccc2c(c1)OCCO2)N1CCN(C(C)=O)CC1 (centres undefined) | . | . | . | 2% | . | .
O=C(NCC1CCCCC1)c1cc2ccccc2cc1O | 1.3µM* | 32* | 74* | 28% | 1.7µM* | 13µM*
COC(=O)[C@]12CCCCC=C1N(CCc1ccc(OC)c(OC)c1)C(=O)[C@H](CC(=O)N1CCC(c3ccccc3)CC1)C2 | . | . | . | -19% | . | .
COc1ccccc1C(=O)OCC(=O)Nc1cccc(S(=O)(=O)N2CCCC2)c1 | ? | . | . | 4% | -3% | -14%
COc1cccc(C2=NN(C(C)=O)C(c3cccs3)C2)c1 (centres undefined) | 21% | 21* | 30 | 5% | 7% | -8%
CN1C=CC(=C2C(=O)c3ccccc3C2=O)C=C1 | . | 38* | 88 | . | ? | .
CCOC(=O)N1CCN(C(=O)/C(=C/c2ccc(F)cc2)NC(=O)c2ccccc2)CC1 | -24% | 10 | 4 | 4% | 3.3µM* | 10%
CN(C)c1ncnc2c1ncn2[C@H]1CN(Cc2cccnc2)C[C@@H](CO)O1 | . | . | . | -4% | . | .
COc1cccc(CNC(=O)CN(C)S(=O)(=O)c2ccc3c(c2)n(C)c(=O)c(=O)n3C)c1 | ? | 2 | 10 | -12% | ? | 8%
Clc1ccc(C2=Nc3cc(Cl)ccc3OC2)cc1 | 8% | 27* | 60* | 18% | 29% | 3%
CCCCN(C(=O)c1ccc([N+](=O)[O-])s1)c1c(N)n(CCCC)c(=O)[nH]c1=O | 10µM* | . | . | -8% | ? | 9%
COc1cc(NC(=O)C2(C)CCCN(C(C)C)C2)cc(OC)c1OC (centres undefined) | . | . | . | 12% | . | .
CCN(CC)CCNC(=O)c1ccc(NC(=O)c2cn(-c3ccc(F)cc3)nc2-c2cccc(OC)c2)cc1 | 1.9µM* | -2 | 3 | -9% | 1µM* | ?
CCC1Sc2ccc(S(=O)(=O)CCC(=O)Nc3ccc(NC(C)=O)cc3)cc2NC1=O (centres undefined) | 29% | 7 | -2 | 2% | 6.6µM* | 12%
CC(C)N1CCC1(C)C(=O)Nc1ccc(-n2cccc2)cc1 (centres undefined) | . | . | . | -11% | . | .
O=C(N/N=C/c1c(O)n(CCC2=CCCCC2)c(=S)[nH]c1=O)c1ccccc1 | 16% | 35* | 38* | 34% | 5% | 8%
COc1ccc(S(=O)(=O)N(C)C[C@@H]2OCc3cnnn3CCCC(=O)N([C@@H](C)CO)C[C@@H]2C)cc1 | . | . | . | -1% | . | .
O=C(OCc1ccccc1)N1CCCC1/C=C/CN1CCOCC1 (centres undefined) | 23% | 6 | 6 | 13% | 3% | 12%
SMILES | Pf growth 48h | CHX counter | Shiga inhibitor | AMA1-RON2 inh | Pf growth 96h | HCV inhibitor
Cc1ccnc(NC(=S)NC(=O)/C=C/c2ccc(Cl)cc2)c1 | 57% | 26* | 26* | 1% | 4.1µM* | 13%
CC(=O)N1c2ccc(S(=O)(=O)N3c4ccccc4CC3C)cc2CC1C (centres undefined) | ? | 5 | -9 | -10% | 25% | -25%
CC1=C(C(=O)N2CCCCCC2)CC(CC(=O)NCC2CCCCC2)C(=O)N1CCCN1CCCC1=O (centres undefined) | . | . | . | 3% | . | .
COC(=O)[C@@]12C[C@@H](CC(=O)N3CCN(C(=O)c4ccco4)CC3)C(=O)N(Cc3cccc4ccccc34)C1=CCC(C)(C)C2 | . | . | . | -21% | . | .
CCOCCCN(C(=O)c1snc(C(N)=O)c1N)C(C(=O)NC1CCCC1)c1ccc(OC)cc1 (centres undefined) | 8.3µM* | 1 | -3 | -2% | 5% | -2%
O=C(CCCn1c(=O)[nH]c2cc(Cl)ccc2c1=O)NCCCN1CCN(c2ccc(F)cc2)CC1 | ? | 5 | -9 | -5% | 13% | 7.9µM*
CC(C)C[C@@H](COCc1cccc(Cl)c1)N1CCN(C(=O)c2ccc(C(F)(F)F)cc2)CCC1=O | . | . | . | 0% | . | .
CCOc1ccc(CCNC(=O)c2cn(C)c3ccc(S(=O)(=O)N4CCOCC4)cc3c2=O)cc1OCC | 12µM* | 1 | 15 | 6% | ? | -18%
Cc1cc(C)cc(C(=O)Nc2nnc(SCC(=O)N3CCCc4ccccc43)s2)c1 | 15% | 2 | -4 | 9%[2.32 µM] | 10% | 2%
CC(C)OC(=O)CCC1(C(=O)O)CCC(=O)NC1 (centres undefined) | 1.3µM* | -2 | -6 | 5% | . | 20%
CCOc1ccc(N2CC(=O)Nc3ccccc3NCC2=O)cc1 | -2% | -6 | 6 | -10% | 8.3µM* | 1%
CN(C)CCNc1nc(Oc2cccc(F)c2)c2sccc2n1 | . | . | . | 4% | . | .
CCNC(=O)C1(C)CCCN(Cc2noc(-c3c(C)noc3C)n2)C1 (centres undefined) | . | . | . | -5% | . | .
Cc1ccc(Oc2ncnc3sccc23)cc1 | 86% | 55* | 91* | -1% | 63% | 8%
Fc1ccc(-c2cc(C(F)(F)F)nc(NCC3CCCO3)n2)cc1 (centres undefined) | ? | 13 | 15 | 31% | ? | 10µM*
Cc1cc(N2CCN(S(=O)(=O)c3ccc(Cl)cc3)CC2)c2ccccc2n1 | . | -3 | -11 | -19% | . | 11µM*
